Potency data for 16 compounds are collected here from PubChem BioAssay (NCATS).

Molecules are shown by their SMILES. Results filed as inconclusive are left out. Where a call stands in place of a potency, no number is given. Calls of active or inactive are those of the source. The call rests on the fitted dose curve; in most records, active means well fitted cell-killing curve with a large enough effect; inconclusive means small, poorly fitted or top-dose-only effect, or effect the other way; inactive means flat fitted curve, though single readings scatter.
Potency means the concentration at half of the fitted maximal effect.

This test in a line: MultiTox-Fluor Cytotoxicity Assay - LYMP1-001 - Dead Cells (AID 946). The note with it: LYMP1-001 lymphoblastoid cells, dead-cell protease fluorescence; series mostly up to 92.2 µM. The text has this:
NIH Chemical Genomics Center [NCGC]
NIH Molecular Libraries Screening Centers Network [MLSCN]
National Institutes of Environmental Health Sciences [NIEHS]
National Toxicology Program [NTP]
We have developed a 1536-well cell-based assay for quantitative high throughput screening (qHTS) against a number of cell lines to determine in vitro cytotoxicity of small molecules. This particular assay uses a human lymphoblastoid cell line (LYMP1-001) purchased from Coriell Institute for Medical Research.
NCGC Assay Protocol Summary:
The MultiTox-Fluor Cytotoxicity Assay (Promega) is a homogeneous method to simultaneously measure the relative number of live and dead cells in culture by detecting changes in cell membrane integrity. There are two fluorogenic peptide substrates in the assay reagent. Viable cells are determined when the cell-permeant substrate (GF-AFC) enters the cell and is cleaved by protease from live cells resulting in liberated fluorophore. This live-cell protease activity restricted to viable cells is proportional to cell number. The dead cells are determined by using fluorogenic cell-impermeant peptide substrate (bis-AAF-R110) which cleaved by dead cell proteases leaking from damaged cell membrane.
Using the MultiTox-Fluor Cytotoxicity Assay, the relative number of dead cells was measured in the lymphoblastoid cell line with complete culture medium following compound treatment for 16 hours. The assay was performed in opaque black Kalypsys 1536-well plates. In the screen, tetraoctylammonium bromide was used as positive control. Library compounds were measured for their ability to cause acute toxicity in the cell line, as reflected by an increase in dead cell protease activity, in a concentration-dependent manner. Data were normalized to the controls for basal activity (DMSO only) and 100% stimulation (15 uM tetraoctylammonium bromide). AC50 values were determined from concentration-response data modeled with the standard Hill equation.
qHTS protocol for MultiTox-Fluor Cytotoxicity assay
[Step] [Parameter] [Value] [Description]
1. Reagent; 5 uL; 2500 lymphoblastoid cells/well
2. Time; 5 hr; 37 C incubation
4. Controls; 23 nL; Tetraoctylammonium bromide 6.4pM to 92 uM
5. Time; 16 hr; 37 C incubation
6. Reagent; 5 uL; MuliTox-Fluor Assay reagent
7. Time; 60 min; Room Temperature
8. Detection; dead-cell fluorescence (Ex/Em=485/520); EnVision plate reader
Keywords: cytotoxicity, lymphoblastoid cell line, fluorescence, NTPHTS, NTPHTS_NCGC, NIEHS, EPA, DSSTox, MLSMR, MLSCN, NIH Roadmap, qHTS, NCGC
On to `Cc1noc(NS(=O)(=O)c2ccc(N)cc2)c1C`, for which the Potency result was “inactive”.
Regarding `CC[C@H](C)C(=O)O[C@H]1C[C@@H](C)C=C2C=C[C@H](C)[C@H](CC[C@@H]3C[C@@H](O)CC(=O)O3)[C@H]21`, the Potency result was “inactive”.
Then `O=C(O)c1cc(=O)[nH]c(=O)[nH]1`, with “inactive”; and `C[C@]12C=CC(=O)C=C1CC[C@@H]1[C@@H]2C(=O)C[C@@]2(C)[C@H]1CC[C@]2(O)C(=O)CO`, with “inactive”.
Then `N=C(N)c1ccc(OCCCCCOc2ccc(C(=N)N)cc2)cc1`, with “inactive”; and `NC(N)=NC(N)=NCCc1ccccc1`, with “inactive”.
Then `Cc1nnc(NS(=O)(=O)c2ccc(N)cc2)s1`, with “inactive”.
`COc1ccc2cc3[n+](cc2c1OC)CCc1cc2c(cc1-3)OCO2`: the Potency entry was “inactive”.
As for `O=C(N[C@H](CO)[C@H](O)c1ccc([N+](=O)[O-])cc1)C(Cl)Cl`, the Potency result is “inactive”.
Then `Cc1ccnc2c1NC(=O)c1cccnc1N2C1CC1`, with “inactive”.
With `CC1=NN(c2ccccc2)C(=O)C1`, the Potency result was “inactive”.
The entry for `Cc1cc(NS(=O)(=O)c2ccc(N)cc2)no1` is “inactive”; for `NNC(=O)c1ccncc1` it is “inactive”; for `Cc1ncc([N+](=O)[O-])n1CCO` it is “inactive”.
The figure for `CN(C)c1ccc(C(=C2C=CC(=[N+](C)C)C=C2)c2ccc(N(C)C)cc2)cc1` is 12.6 µM (active).
For `CCc1cc(C(N)=S)ccn1`, the Potency entry was “inactive”.
